Data published in paper PMC5700166.

How the values were obtained:
Assay in all cases: protein-binding microarray (PBM); PBM: ~300 nM protein, 6 mM HEPES pH 7.8, 80 mM KCl, 0.5 mM EDTA, 0.5 mM EGTA, 6% glycerol, 35 ng/ul poly-dIdC, 1% milk, 1 h, room temperature; Ap Aiptasia and Nv Nematostella (sea anemones) / Co Capsaspora / Aq Amphimedon (sponge) / Dm Drosophila / Hu human; RHD is the Rel homology domain; high values mean tight binding
Settings in all cases: dsDNA, one strand shown
GST-Ap-NF-kB RHD = target: T1, GST-Ap-NF-kB RHD (Exaiptasia pallida (Aiptasia), UniProt A0A913YAJ5 2-422)
T1 sequence: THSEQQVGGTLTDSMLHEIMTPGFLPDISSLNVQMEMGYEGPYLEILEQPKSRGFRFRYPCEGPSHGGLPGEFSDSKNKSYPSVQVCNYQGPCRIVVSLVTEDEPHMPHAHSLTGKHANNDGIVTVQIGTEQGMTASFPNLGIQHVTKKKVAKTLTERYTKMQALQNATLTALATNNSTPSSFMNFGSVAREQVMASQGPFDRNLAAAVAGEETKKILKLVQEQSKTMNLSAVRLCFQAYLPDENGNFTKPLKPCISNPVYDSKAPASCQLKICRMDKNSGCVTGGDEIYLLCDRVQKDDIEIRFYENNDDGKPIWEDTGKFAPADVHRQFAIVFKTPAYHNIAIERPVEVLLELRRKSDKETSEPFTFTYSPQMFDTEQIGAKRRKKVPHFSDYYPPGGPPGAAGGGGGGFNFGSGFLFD

[1] = target: T2, GST-Nv-NF-kB (Cys allele) (Nematostella vectensis, UniProt E5G601 2-411)
T2 sequence: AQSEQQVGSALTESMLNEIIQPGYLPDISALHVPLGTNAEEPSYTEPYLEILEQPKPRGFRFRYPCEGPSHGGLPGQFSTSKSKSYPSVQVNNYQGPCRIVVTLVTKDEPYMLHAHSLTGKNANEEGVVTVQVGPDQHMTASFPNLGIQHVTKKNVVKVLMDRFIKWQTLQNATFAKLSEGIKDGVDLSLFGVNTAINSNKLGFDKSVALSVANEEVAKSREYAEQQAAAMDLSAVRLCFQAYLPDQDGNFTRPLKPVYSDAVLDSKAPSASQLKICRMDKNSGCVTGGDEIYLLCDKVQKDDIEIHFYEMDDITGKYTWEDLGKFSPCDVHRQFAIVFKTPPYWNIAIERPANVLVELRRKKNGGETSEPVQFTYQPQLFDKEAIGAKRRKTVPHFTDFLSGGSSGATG

GST-Co-NF-kB = target: T3, GST-Co-NF-kB (Capsaspora owczarzaki, UniProt F1ARL5 200-546)
T3 sequence: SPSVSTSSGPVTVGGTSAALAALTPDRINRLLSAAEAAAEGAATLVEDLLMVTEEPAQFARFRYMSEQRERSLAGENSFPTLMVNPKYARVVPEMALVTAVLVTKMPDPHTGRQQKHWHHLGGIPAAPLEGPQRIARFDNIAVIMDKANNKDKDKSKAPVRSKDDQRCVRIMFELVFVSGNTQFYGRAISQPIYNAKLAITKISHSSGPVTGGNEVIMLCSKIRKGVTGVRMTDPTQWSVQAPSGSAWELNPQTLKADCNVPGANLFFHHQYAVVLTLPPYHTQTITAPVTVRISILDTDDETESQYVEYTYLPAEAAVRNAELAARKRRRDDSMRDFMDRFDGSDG

GST-Dm-Relish = target: T4, GST-Dm-Relish (Drosophila melanogaster, UniProt Q94527 99-473)
T4 sequence: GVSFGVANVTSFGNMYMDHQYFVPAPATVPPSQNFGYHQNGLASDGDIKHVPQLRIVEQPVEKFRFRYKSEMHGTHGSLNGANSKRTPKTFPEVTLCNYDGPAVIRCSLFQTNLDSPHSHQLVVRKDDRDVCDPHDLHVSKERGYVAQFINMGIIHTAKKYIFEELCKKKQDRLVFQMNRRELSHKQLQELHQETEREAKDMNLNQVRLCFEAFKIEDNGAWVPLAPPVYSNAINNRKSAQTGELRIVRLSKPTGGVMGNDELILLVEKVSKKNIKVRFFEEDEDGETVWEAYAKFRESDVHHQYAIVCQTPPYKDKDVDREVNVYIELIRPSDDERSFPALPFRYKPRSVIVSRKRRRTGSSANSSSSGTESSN

GST-Aq-NF-kB = target: T5, GST-Aq-NF-kB (Amphimedon queenslandica, UniProt A9Y5G7 2-389)
T5 sequence: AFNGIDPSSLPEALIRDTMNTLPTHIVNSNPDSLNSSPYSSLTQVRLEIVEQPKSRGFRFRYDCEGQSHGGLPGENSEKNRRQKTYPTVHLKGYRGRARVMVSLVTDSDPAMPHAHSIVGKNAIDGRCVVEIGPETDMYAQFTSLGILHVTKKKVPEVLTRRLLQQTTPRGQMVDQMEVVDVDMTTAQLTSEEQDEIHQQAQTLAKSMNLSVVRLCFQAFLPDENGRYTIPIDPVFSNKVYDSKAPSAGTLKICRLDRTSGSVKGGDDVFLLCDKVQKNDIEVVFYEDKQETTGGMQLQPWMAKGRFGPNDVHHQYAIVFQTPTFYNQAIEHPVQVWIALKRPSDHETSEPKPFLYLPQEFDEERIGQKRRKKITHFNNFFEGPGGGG

| Sequence | binding signal (GST-Ap-NF-kB RHD) [z-score] | binding signal [1] [z-score] | binding signal (GST-Co-NF-kB) [z-score] | binding signal (GST-Dm-Relish) [z-score] | binding signal (GST-Aq-NF-kB) [z-score] |
| --- | --- | --- | --- | --- | --- |
| CCGATTAACATCAGGGGAAGGTATGATGTTAATCGGGTCTTGATTCGCTTGACGCTGCTG | 3.33 | 4.71 | 5.15 | 2.58 | 3.96 |
| CCGATTAACATCACTAAATTCCCTGATGTTAATCGGGTCTTGATTCGCTTGACGCTGCTG | 3.8 | 5.35 | 4.15 | 3.63 | 4.56 |
| CCGATTAACATCAGGACTCTCCCTGATGTTAATCGGGTCTTGATTCGCTTGACGCTGCTG | 3.59 | 5.02 | 1.1 | 2.07 | 7.56 |
| CCGATTAACATCAGTTCCCCCCATGATGTTAATCGGGTCTTGATTCGCTTGACGCTGCTG | 6.36 | 4.32 | 8.97 | 3.62 | 3.91 |
| CCGATTAACATCAGGGAGGGTAATGATGTTAATCGGGTCTTGATTCGCTTGACGCTGCTG | 2.31 | 2.15 | 1.71 | 1.12 | 2.39 |
| CCGATTAACATCACAACACCCCCTGATGTTAATCGGGTCTTGATTCGCTTGACGCTGCTG | 5.03 | 3.99 | 3.14 | 4.4 | 4.65 |
| CCGATTAACATCAGGGGGCGCACTGATGTTAATCGGGTCTTGATTCGCTTGACGCTGCTG | 3.71 | 3.04 | 2.37 | 4.13 | 4.79 |
| CCGATTAACATCAGGGGGTTACATGATGTTAATCGGGTCTTGATTCGCTTGACGCTGCTG | 6.46 | 4.25 | 3.27 | 6.42 | 4.89 |
| CCGATTAACATCAGGAGAACCCCTGATGTTAATCGGGTCTTGATTCGCTTGACGCTGCTG | 4 | 3.59 | 1.26 | 3.65 | 5.68 |
| CCGATTAACATCAGGGGGTGATATGATGTTAATCGGGTCTTGATTCGCTTGACGCTGCTG | 3.88 | 3.66 | 4.73 | 2.63 | 4.56 |
